Article PMC7826789 (International Journal of Molecular Sciences, 2021)

Columns and labels:
Details in all cases: Compound Concentration (nM):1000
[1] = test system: BRSK2
[2] = test system: BTK
[3] = test system: BUB1
[4] = test system: T1, CAMK1B
T1 construct: gene PNCK

[5] = test system: CAMK1D
[6] = test system: CAMK1G
[7] = test system: CAMK1
[8] = test system: CAMK2A
[9] = test system: CAMK2B
[10] = test system: CAMK2D
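Note: KINOMEscan scanMAX binding as percent activity remaining versus control; lower means stronger binding.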

Compound	Percent Control [1]	Percent Control [2]	Percent Control [3]	Percent Control [4]	Percent Control [5]	Percent Control [6]	Percent Control [7]	Percent Control [8]	Percent Control [9]	Percent Control [10]
NS(=O)(=O)c1ccc(N/N=C2\C(=O)Nc3ccc(-c4cnco4)cc32)cc1 [GW276655]	66%	50%	74%	76%	71%	85%	74%	56%	78%	72%
COc1cc(/C=N/Nc2ncnc3[nH]ncc23)ccc1O [GW578748X]	61%	44%	23%	83%	85%	100%	100%	80%	100%	96%
Cc1cc(O)cc(C)c1/C=C/c1cncc(C(N)=O)c1 [GW435821X]	50%	100%	100%	100%	100%	100%	91%	100%	100%	100%
Nc1ncnc2occ(-c3ccc(NC(=O)Nc4cc(C(F)(F)F)ccc4F)cc3)c12 [GW770249X]	88%	87%	98%	94%	93%	94%	77%	100%	100%	100%
CC1=C(C(=O)Nc2ccc3[nH]ncc3c2)C(c2ccc3ccccc3c2)CC(=O)N1 (stereo not shown) [GSK270822A]	73%	13%	60%	67%	97%	91%	83%	87%	87%	79%
COc1ccc2[nH]c3c4[nH]c5ccc(OC)cc5c4c4c(c3c2c1)C(=O)NC4=O [GW296115X]	6.2%	74%	29%	78%	64%	76%	80%	70%	100%	64%
NS(=O)(=O)c1ccc(N/N=C2\C(=O)Nc3ccc(C(=O)NCCc4c[nH]cn4)cc32)cc1 [GW300660X]	89%	100%	54%	85%	100%	100%	100%	100%	100%	100%
CN1CCN(C(=O)c2ccc(NC(=O)Nc3ccc(N(C)c4ccnc(Nc5ccc(CS(C)(=O)=O)cc5)n4)cc3)cc2)CC1.Cl [GW830263A]	100%	50%	46%	85%	98%	88%	100%	86%	86%	69%
COc1ccc2cc(-c3c(-c4ccncc4)nc(-c4ccc(S(C)(=O)=O)cc4C)n3C)ccc2c1 [SB-633825]	73%	45%	33%	53%	96%	83%	93%	87%	97%	77%
O=C(Nc1n[nH]c2nc(-c3ccc(O)cc3)c(Br)cc12)C1CC1 [SB-725317]	47%	97%	94%	100%	100%	100%	100%	93%	97%	100%
NS(=O)(=O)c1ccc(Nc2ncc(-c3ccccc3)o2)cc1 [GW572399X]	100%	96%	80%	100%	100%	100%	78%	94%	100%	100%
O=C1Nc2ccc(C(=O)c3ccco3)cc2C1=Cc1cc(Cl)c(O)c(Cl)c1 [GW406108X]	100%	87%	50%	100%	81%	77%	63%	25%	44%	55%
CC(C)COC(=O)c1ccc2c(c1)/C(=C/Nc1ccc(S(N)(=O)=O)cc1)C(=O)N2 [GW416981X]	88%	100%	9.8%	92%	100%	100%	100%	29%	71%	72%
NS(=O)(=O)c1ccc(N/N=C2\C(=O)Nc3ccc(Cl)cc32)cc1 [GW280670X]	86%	100%	100%	100%	100%	100%	100%	100%	100%	100%
COc1cc(N2CCN(C(C)C)CC2)ccc1Nc1nc(Nc2ccc(F)cc2C(=O)NC[C@@H](O)CO)c2cc[nH]c2n1 [GSK1392956A]	100%	100%	88%	60%	40%	75%	73%	69%	64%	87%
C[C@@H](Oc1cc(-n2cnc3ccc(OC4CCN(C)CC4)cc32)sc1C(N)=O)c1ccccc1Cl [GSK579289A]	56%	92%	88%	100%	61%	81%	55%	74%	80%	52%
COc1ccc(COc2ccc(Cc3cnc(N)nc3N)cc2OC)cc1 [GW632580X]	55%	96%	100%	100%	95%	96%	100%	90%	96%	89%
CCS(=O)(=O)c1ccc(OC)c(Nc2ncc(-c3cccc(F)c3)o2)c1 [GW621970X]	89%	71%	100%	100%	100%	100%	100%	85%	100%	100%
CC1=C(C(=O)Nc2ccc3[nH]ncc3c2)C(c2ccc(Cl)c(Cl)c2)CC(=O)N1 (stereo not shown) [GSK299115A]	98%	26%	73%	81%	90%	100%	87%	80%	88%	96%
CN(C)CCNC(=O)Nc1ccc(N(C)c2ccnc(Nc3ccc(CS(C)(=O)=O)cc3)n2)cc1.Cl [GW830900A]	96%	74%	55%	93%	91%	100%	100%	92%	84%	93%

Compound	Percent Control [1]	Percent Control [2]	Percent Control [3]	Percent Control [4]	Percent Control [5]	Percent Control [6]	Percent Control [7]	Percent Control [8]	Percent Control [9]	Percent Control [10]
COc1cccc(-n2ncc3c(N/N=C/c4ccncc4)ncnc32)c1 [GW784752X]	61%	100%	77%	99%	100%	100%	99%	89%	82%	100%
Cl.O=C(Nc1ccc(Oc2ccc3[nH]c(NC(=O)c4ccccc4)nc3c2)cc1)Nc1cc(C(F)(F)F)ccc1F [GW709042A]	73%	93%	92%	100%	97%	100%	95%	100%	95%	100%
C/C(Nc1ccc(S(N)(=O)=O)cc1)=C1/C(=O)Nc2ccccc21 [GW335962X]	81%	83%	90%	79%	83%	86%	52%	79%	72%	100%
CCn1c(-c2nonc2N)nc2c(C#CC(C)(C)O)nc(OCCNC)cc21.Cl [GSK949675]	91%	100%	71%	100%	100%	100%	100%	100%	100%	100%
COc1ccccc1-c1cc(/C=C2\C(=O)Nc3ncc(Br)cc32)cc(Br)c1O [GW442130X]	100%	99%	73%	78%	100%	100%	100%	85%	88%	100%
Cl.O=S1CCN(Cc2ccc(-c3ccc4ncnc(Nc5ccc(OCc6ccccc6)c(F)c5)c4c3)o2)CC1 [GW576924A]	85%	100%	100%	100%	100%	100%	100%	100%	100%	100%
COc1cc2ncn(-c3cc(O[C@H](C)c4ccccc4Cl)c(C(N)=O)s3)c2cc1OC [GSK237701A]	47%	53%	56%	87%	91%	93%	86%	89%	100%	82%
Cl.O=C(Nc1ccc(Oc2ccc3[nH]c(NC(=O)c4ccco4)nc3c2)cc1)Nc1cc(C(F)(F)F)ccc1F [GW683134A]	98%	95%	95%	100%	100%	100%	59%	85%	79%	100%
COC(=O)Nc1nc2ccc(Oc3ccc(NC(=O)Nc4cc(C(F)(F)F)ccc4F)cc3)cc2s1.Cl [GW693917A]	93%	72%	65%	75%	90%	100%	88%	93%	88%	98%
COc1ccc2c(-c3ccnc(Nc4cccc(OC(F)(F)F)c4)n3)cnn2n1 [GW810372X]	77%	84%	86%	100%	100%	100%	100%	100%	100%	100%
Cl.c1ccc(Cc2nc3ccc(Nc4ncnc5ccccc45)cc3[nH]2)cc1 [GR269666A]	91%	100%	100%	89%	100%	100%	90%	93%	99%	100%
COc1cc(C=NNc2ncnc3c2cnn3-c2ccccc2)ccc1O [GW513184X]	73%	100%	81%	100%	100%	100%	100%	97%	100%	100%
COc1cc(C)c(N(C)C(=O)CN(C)C)cc1Nc1nc(Nc2cccc(F)c2C(N)=O)c2cc[nH]c2n1 [GSK2219385]	93%	100%	90%	85%	87%	95%	97%	89%	93%	82%
Cl.O=C(O[C@H]1CN[C@H](C#Cc2cc3ncnc(Nc4ccc5c(cnn5Cc5ccccc5)c4)c3s2)C1)N1CCOCC1 [GSK200398A]	100%	77%	45%	69%	100%	100%	100%	94%	84%	95%
NS(=O)(=O)c1ccc(N/N=C2\C(=O)Nc3ccc(C(=O)NCc4ccncc4)cc32)cc1 [GW300657X]	94%	89%	49%	70%	80%	88%	85%	66%	78%	81%
CCS(=O)(=O)c1ccc(OC)c(Nc2ncc(-c3cccc(OC)c3)o2)c1 [GW580509X]	96%	99%	95%	100%	99%	100%	87%	71%	80%	97%
COc1cccc(-c2c[nH]c3c(N/N=C/c4ccncc4)ncnc23)c1 [GW814408X]	92%	77%	50%	95%	100%	97%	100%	77%	81%	84%
COc1cc2ncnc(Nc3ccc4c(cnn4Cc4ccccc4)c3)c2cc1OC.Cl [GW282449A]	100%	40%	100%	100%	100%	100%	100%	100%	100%	100%
CCc1ccc(Oc2nccc(-c3c(-c4ccc(F)cc4)ncn3C3CCNCC3)n2)cc1 [SB-242719]	100%	100%	73%	100%	86%	100%	90%	67%	63%	100%
CN(C)c1cc2c(Nc3ccc4c(cnn4Cc4ccccc4)c3)ncnc2cn1 [GW282974X]	88%	64%	63%	98%	96%	91%	95%	74%	62%	72%
